Where two headings read alike, the source gives them in different places.
What was measured:
Parameters in all cases: species or system human, MV4-11 + K-562 + COLO205 + SK-N-BE2 + OVCAR-8
PRKACA = details: read-out: apparent Kd; compound concentrations:100 nM and 1000 nM (sheet 'Samples'); n = 1
PRKACB = details: read-out: apparent Kd; compound concentrations:100 nM and 1000 nM (sheet 'Samples'); n = 1
PRKX;PRKY = details: read-out: apparent Kd; compound concentrations:100 nM and 1000 nM (sheet 'Samples'); n = 1
ROCK1 = details: read-out: apparent Kd; compound concentrations:100 nM and 1000 nM (sheet 'Samples'); n = 1
CDK16 = details: read-out: apparent Kd; compound concentrations:100 nM and 1000 nM (sheet 'Samples'); n = 1
CDK2 = details: read-out: apparent Kd; compound concentrations:100 nM and 1000 nM (sheet 'Samples'); n = 1
CDK9 = details: read-out: apparent Kd; compound concentrations:100 nM and 1000 nM (sheet 'Samples'); n = 1
CLK1 = details: read-out: apparent Kd, n = 1
CLK2 = details: read-out: apparent Kd; compound concentrations:100 nM and 1000 nM (sheet 'Samples'); n = 1
CLK4 = details: read-out: apparent Kd, n = 1
GSK3A = details: read-out: apparent Kd; compound concentrations:100 nM and 1000 nM (sheet 'Samples'); n = 1
GSK3B = details: read-out: apparent Kd; compound concentrations:100 nM and 1000 nM (sheet 'Samples'); n = 1
ICK = details: read-out: apparent Kd; compound concentrations:100 nM and 1000 nM (sheet 'Samples'); n = 1
NUAK2 = details: read-out: apparent Kd; compound concentrations:100 nM and 1000 nM (sheet 'Samples'); n = 1
PRKCA = details: read-out: apparent Kd; compound concentrations:100 nM and 1000 nM (sheet 'Samples'); n = 1
PRKCB = details: read-out: apparent Kd, n = 1
PRKCD = details: read-out: apparent Kd; compound concentrations:100 nM and 1000 nM (sheet 'Samples'); n = 1
PRKCI = details: read-out: apparent Kd; compound concentrations:100 nM and 1000 nM (sheet 'Samples'); n = 1
PRKCQ = details: read-out: apparent Kd; compound concentrations:100 nM and 1000 nM (sheet 'Samples'); n = 1
RPS6KA3 = details: read-out: apparent Kd; compound concentrations:100 nM and 1000 nM (sheet 'Samples'); n = 1
RPS6KA6 = details: read-out: apparent Kd; compound concentrations:100 nM and 1000 nM (sheet 'Samples'); n = 1
RPS6KB1 = details: read-out: apparent Kd; compound concentrations:100 nM and 1000 nM (sheet 'Samples'); n = 1
SLK = details: read-out: apparent Kd; compound concentrations:100 nM and 1000 nM (sheet 'Samples'); n = 1
STK26 = details: read-out: apparent Kd; compound concentrations:100 nM and 1000 nM (sheet 'Samples'); n = 1
VDAC3 = details: read-out: apparent Kd; compound concentrations:100 nM and 1000 nM (sheet 'Samples'); n = 1
CDK10 = details: read-out: apparent Kd; compound concentrations:100 nM and 1000 nM (sheet 'Samples'); n = 1
ILK = details: read-out: apparent Kd; compound concentrations:100 nM and 1000 nM (sheet 'Samples'); n = 1
PKN1 = details: read-out: apparent Kd; compound concentrations:100 nM and 1000 nM (sheet 'Samples'); n = 1
CDC7 = details: read-out: apparent Kd; compound concentrations:100 nM and 1000 nM (sheet 'Samples'); n = 1
PIK3CD = details: read-out: apparent Kd; compound concentrations:100 nM and 1000 nM (sheet 'Samples'); n = 1
TGFBR1 = details: read-out: apparent Kd; compound concentrations:100 nM and 1000 nM (sheet 'Samples'); n = 1
CDK4 = details: read-out: apparent Kd, n = 1
MAP2K2 = details: read-out: apparent Kd; compound concentrations: 100 nM and 1000 nM (sheet 'Samples'), CATDS: 0.35471612701675298; n = 1
PDGFRB = details: read-out: apparent Kd; compound concentrations: 100 nM and 1000 nM (sheet 'Samples'), CATDS: 0.32038670462926999; n = 1
CDK17 = details: read-out: apparent Kd; compound concentrations:100 nM and 1000 nM (sheet 'Samples'); n = 1
CDK1 = details: read-out: apparent Kd; compound concentrations:100 nM and 1000 nM (sheet 'Samples'); n = 1
CDK5 = details: read-out: apparent Kd; compound concentrations:100 nM and 1000 nM (sheet 'Samples'); n = 1
CDK6 = details: read-out: apparent Kd; compound concentrations:100 nM and 1000 nM (sheet 'Samples'); n = 1
CDK7 = details: read-out: apparent Kd; compound concentrations:100 nM and 1000 nM (sheet 'Samples'); n = 1
NNT = details: read-out: apparent Kd; compound concentrations:100 nM and 1000 nM (sheet 'Samples'); n = 1
PSMC4 = details: read-out: apparent Kd, n = 1
CDC42 = details: read-out: apparent Kd, n = 1
DJA1 = system: T1, DJA1; details: read-out: apparent Kd; compound concentrations:100 nM and 1000 nM (sheet 'Samples'); n = 1
T1 construct: gene DNAJA1

COX5A = details: read-out: apparent Kd; compound concentrations: 100 nM and 1000 nM (sheet 'Samples'), CATDS: 4.3023154041585097E-2; n = 1
CSNK1D = details: read-out: apparent Kd; compound concentrations: 100 nM and 1000 nM (sheet 'Samples'), CATDS: 4.2260690384559901E-2; n = 1
CSNK1E = details: read-out: apparent Kd; compound concentrations: 100 nM and 1000 nM (sheet 'Samples'), CATDS: 3.6484131745227702E-2; n = 1
EIF2AK1 = details: read-out: apparent Kd; compound concentrations: 100 nM and 1000 nM (sheet 'Samples'), CATDS: 4.9510201878617897E-2; n = 1
GAK = details: read-out: apparent Kd; compound concentrations: 100 nM and 1000 nM (sheet 'Samples'), CATDS: 0.41748311116987502; n = 1
IGF1R = details: read-out: apparent Kd; compound concentrations: 100 nM and 1000 nM (sheet 'Samples'), CATDS: 4.75175381268634E-2; n = 1
INSR = details: read-out: apparent Kd; compound concentrations: 100 nM and 1000 nM (sheet 'Samples'), CATDS: 6.6437205793840798E-2; n = 1
MAPK10 = details: read-out: apparent Kd; compound concentrations: 100 nM and 1000 nM (sheet 'Samples'), CATDS: 0.17405984899870899; n = 1
MAPK8 = details: read-out: apparent Kd; compound concentrations: 100 nM and 1000 nM (sheet 'Samples'), CATDS: 0.110364514010045; n = 1
MAPK9 = details: read-out: apparent Kd; compound concentrations: 100 nM and 1000 nM (sheet 'Samples'), CATDS: 6.3911773548267894E-2; n = 1
NQO2 = details: read-out: apparent Kd; compound concentrations: 100 nM and 1000 nM (sheet 'Samples'), CATDS: 4.0166930587455497E-2; n = 1
PTK2B = details: read-out: apparent Kd; compound concentrations: 100 nM and 1000 nM (sheet 'Samples'), CATDS: 7.7838120070478606E-2; n = 1
TNK1 = details: read-out: apparent Kd; compound concentrations: 100 nM and 1000 nM (sheet 'Samples'), CATDS: 8.1062749446302901E-2; n = 1
TTK = details: read-out: apparent Kd; compound concentrations: 100 nM and 1000 nM (sheet 'Samples'), CATDS: 5.00246606430578E-2; n = 1
[1] = compound concentrations:100 nM and 1000 nM (sheet 'Samples')

## Cl.Cl.NC[C@H](Cc1ccc(C(F)(F)F)cc1)NC(=O)c1cc(Br)c(-c2ccnc3[nH]ccc23)s1.NC[C@H](Cc1ccc(C(F)(F)F)cc1)NC(=O)c1cc(Br)c(-c2ccnc3[nH]ccc23)s1 [GSK1487252A]
PRKACA
  potency estimated from few doses: 20.5 nM
PRKACB
  potency estimated from few doses: 60.6 nM
PRKX;PRKY
  potency estimated from few doses: 593 nM
ROCK1
  potency estimated from few doses: 217 nM

## Cn1cc(C2=C(c3cn(CCCSC(=N)N)c4ccccc34)C(=O)NC2=O)c2ccccc21 [RO0318220-000]
CDK16
  potency estimated from few doses: 1720 nM
CDK2
  potency estimated from few doses: 1070 nM
CDK9
  potency estimated from few doses: 694 nM
CLK1; [1]
  potency estimated from few doses: 785 nM
CLK2
  potency estimated from few doses: 434 nM
CLK4; [1]
  potency estimated from few doses: 1430 nM
GSK3A
  potency estimated from few doses: 158 nM
GSK3B
  potency estimated from few doses: 183 nM
ICK
  potency estimated from few doses: 1720 nM
NUAK2
  potency estimated from few doses: 1420 nM
PRKCA
  potency estimated from few doses: 41.5 nM
PRKCB; [1]
  potency estimated from few doses: 105 nM
PRKCD
  potency estimated from few doses: 58.4 nM
PRKCI
  potency estimated from few doses: 2280 nM
PRKCQ
  potency estimated from few doses: 121 nM
RPS6KA3
  potency estimated from few doses: 1300 nM
RPS6KA6
  potency estimated from few doses: 33.8 nM
RPS6KB1
  potency estimated from few doses: 419 nM
SLK
  potency estimated from few doses: 2100 nM
STK26
  potency estimated from few doses: 1480 nM
VDAC3
  potency estimated from few doses: 2310 nM

## CN1C[C@@H]2Cn3c(c(C4=C(c5cn(C)c6ccccc56)C(=O)NC4=O)c4ccccc43)C[C@H]2C1.Cl [RO0320557-001]
CDK10
  potency estimated from few doses: 1200 nM
GSK3A
  potency estimated from few doses: 53.4 nM
GSK3B
  potency estimated from few doses: 41.5 nM
ILK
  potency estimated from few doses: 2350 nM
PKN1
  potency estimated from few doses: 2490 nM
PRKCB; compound concentrations: 100 nM and 1000 nM (sheet 'Samples'), CATDS: 0.15520106797875899
  potency estimated from few doses: 20.3 nM
PRKCI
  potency estimated from few doses: 1930 nM
RPS6KA6
  potency estimated from few doses: 386 nM
RPS6KB1
  potency estimated from few doses: 104 nM

## c1ccc(-c2cc(-c3c[nH]nc3-c3ccccn3)ccn2)cc1 [GW576604X]
CDC7
  potency estimated from few doses: 1870 nM
PIK3CD
  potency estimated from few doses: 128 nM
TGFBR1
  potency estimated from few doses: 629 nM

## COc1cc2ncn(-c3cc(OCc4ccccc4C(F)(F)F)c(C(=O)N(C)C)s3)c2cc1OC [GSK1030062A]
CDK4; compound concentrations: 100 nM and 1000 nM (sheet 'Samples'), CATDS: 0.32683838675566101
  potency estimated from few doses: 2020 nM
MAP2K2
  potency estimated from few doses: 1720 nM
PDGFRB
  potency estimated from few doses: 2110 nM

## COc1cccc(F)c1C(=O)c1cnc(NC2CCN(S(C)(=O)=O)CC2)nc1N [RO4602005-000]
CDK16
  potency estimated from few doses: 9.38 nM
CDK17
  potency estimated from few doses: 73.2 nM
CDK1
  potency estimated from few doses: 228 nM
CDK2
  potency estimated from few doses: 37.7 nM
CDK4; [1]
  potency estimated from few doses: 1450 nM
CDK5
  potency estimated from few doses: 234 nM
CDK6
  potency estimated from few doses: 1750 nM
CDK7
  potency estimated from few doses: 812 nM
CDK9
  potency estimated from few doses: 206 nM
ICK
  potency estimated from few doses: 146 nM
NNT
  potency estimated from few doses: 1690 nM
PSMC4; [1]
  potency estimated from few doses: 1400 nM
SLK
  potency estimated from few doses: 845 nM

## CNc1nc(-c2ccc3c(N)n[nH]c3c2)cc(N2C[C@@H](C(=O)Nc3ccccc3)CC[C@H]2C)n1 [GSK2298859A]
CDC42; [1]
  potency estimated from few doses: 2140 nM
DJA1
  potency estimated from few doses: 880 nM
PRKCQ
  potency estimated from few doses: 1800 nM

## CCCN1CCCC(c2ccc(Nc3nc(Nc4cc(F)ccc4C(N)=O)c4cc[nH]c4n3)c(OC)c2)C1 (centres unmarked) [GSK1173862A]
CDC42; compound concentrations: 100 nM and 1000 nM (sheet 'Samples'), CATDS: 4.3032630224219597E-2
  potency estimated from few doses: 1230 nM
CLK1; compound concentrations: 100 nM and 1000 nM (sheet 'Samples'), CATDS: 4.7124029654616303E-2
  potency estimated from few doses: 927 nM
CLK4; compound concentrations: 100 nM and 1000 nM (sheet 'Samples'), CATDS: 4.6212544182609797E-2
  potency estimated from few doses: 982 nM
COX5A
  potency estimated from few doses: 1230 nM
CSNK1D
  potency estimated from few doses: 1310 nM
CSNK1E
  potency estimated from few doses: 2340 nM
EIF2AK1
  potency estimated from few doses: 805 nM
GAK
  potency estimated from few doses: 17.6 nM
IGF1R
  potency estimated from few doses: 905 nM
INSR
  potency estimated from few doses: 391 nM
MAPK10
  potency estimated from few doses: 65.2 nM
MAPK8
  potency estimated from few doses: 143 nM
MAPK9
  potency estimated from few doses: 427 nM
NQO2
  potency estimated from few doses: 1570 nM
PSMC4; compound concentrations: 100 nM and 1000 nM (sheet 'Samples'), CATDS: 4.1025682332982399E-2
  potency estimated from few doses: 1450 nM
PTK2B
  potency estimated from few doses: 280 nM
TNK1
  potency estimated from few doses: 257 nM
TTK
  potency estimated from few doses: 783 nM

From PMC11062922 (Nature Chemical Biology, 2023)
